In the supplement of paper PMC7411640:
Counter-ions that a name gives are not always drawn.

Tested on: MDA-MB-468
Assay: phospho-S6 immunofluorescence (DAPI-normalised), per-plate z-score; higher = higher phospho-S6 signal (less pathway suppression)
Conditions: 24 h
Experimental: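 GPCR-targeted compound library (MedChemExpress HY-L006) tested on MDA-MB-468 PTEN-null TNBC cells in 384-well plates at 0.1, 1 or 10 uM, combined with vehicle, GDC0941 450 nM or lapatinib 1 uM, for 24 h. Phospho-S6 (S240/244) immunofluorescence normalised to DAPI and expressed as a per-plate z-score; values are the mean of biological triplicates.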

In the case of `CCc1cc(/C(C)=N/OCc2ccc(C3CCCCC3)c(C(F)(F)F)c2)ccc1CN1CC(C(=O)O)C1` [Siponimod] (compound 10 µM), the “phospho-S6 immunofluorescence (z-score)” value (co-treatment: GDC0941 450 nM) is reported as -0.49, the “phospho-S6 immunofluorescence (z-score)” value (co-treatment: lapatinib 1 uM) is reported as 0.38 and the “phospho-S6 immunofluorescence (z-score)” value (co-treatment: vehicle) is reported as 0.15.

In the case of `CNC(=C[N+](=O)[O-])NCCSCc1ccc(CN(C)C)o1` [Ranitidine (hydrochloride)] (compound 10 µM), the “phospho-S6 immunofluorescence (z-score)” value (co-treatment: GDC0941 450 nM) is reported as 0.47, the “phospho-S6 immunofluorescence (z-score)” value (co-treatment: lapatinib 1 uM) is reported as 0.54 and the “phospho-S6 immunofluorescence (z-score)” value (co-treatment: vehicle) is reported as 0.29.

In the case of `O=C(N[C@@H]1CC[C@@H](c2cccc(F)c2F)CN(CC(F)(F)F)C1=O)N1CCC(n2c(=O)[nH]c3ncccc32)CC1` (compound 10 µM), the “phospho-S6 immunofluorescence (z-score)” value (co-treatment: GDC0941 450 nM) is reported as 0.18, the “phospho-S6 immunofluorescence (z-score)” value (co-treatment: lapatinib 1 uM) is reported as 0.53 and the “phospho-S6 immunofluorescence (z-score)” value (co-treatment: vehicle) is reported as -0.42.

In the case of `CN(C)N(C)C(=O)[C@@]1(Cc2ccccc2)CCCN(C(=O)[C@@H](Cc2c[nH]c3ccccc23)NC(=O)C(C)(C)N)C1` [Anamorelin] (compound 10 µM), the “phospho-S6 immunofluorescence (z-score)” value (co-treatment: GDC0941 450 nM) is reported as -0.16, the “phospho-S6 immunofluorescence (z-score)” value (co-treatment: lapatinib 1 uM) is reported as -2.31 and the “phospho-S6 immunofluorescence (z-score)” value (co-treatment: vehicle) is reported as 0.4.

For `CC(C)NCC(O)COc1ccc(CCOCC2CC2)cc1` (centres undefined) [Betaxolol] (compound 10 µM), the “phospho-S6 immunofluorescence (z-score)” value (co-treatment: GDC0941 450 nM) was 0.15, the “phospho-S6 immunofluorescence (z-score)” value (co-treatment: lapatinib 1 uM) was 0.69 and the “phospho-S6 immunofluorescence (z-score)” value (co-treatment: vehicle) was -0.54.

With `Cc1noc(-c2ccc(-c3ccc(CC(=O)O)cc3)cc2)c1NC(=O)OC(C)c1ccccc1Cl` (centres undefined) (compound 10 µM) the “phospho-S6 immunofluorescence (z-score)” value (co-treatment: GDC0941 450 nM) was 0.23, the “phospho-S6 immunofluorescence (z-score)” value (co-treatment: lapatinib 1 uM) was 0.28 and the “phospho-S6 immunofluorescence (z-score)” value (co-treatment: vehicle) was 0.02.

For `COc1ccc2ccc(=O)oc2c1CC=C(C)C` [Osthole] (compound 10 µM), the “phospho-S6 immunofluorescence (z-score)” value (co-treatment: GDC0941 450 nM) was 0.06, the “phospho-S6 immunofluorescence (z-score)” value (co-treatment: lapatinib 1 uM) was 0.19 and the “phospho-S6 immunofluorescence (z-score)” value (co-treatment: vehicle) was 0.23.

For `CCN1CCCC1CNC(=O)c1cc(S(=O)(=O)CC)c(N)cc1OC` (centres undefined) [Amisulpride] (compound 10 µM), the “phospho-S6 immunofluorescence (z-score)” value (co-treatment: GDC0941 450 nM) was 0.37, the “phospho-S6 immunofluorescence (z-score)” value (co-treatment: lapatinib 1 uM) was 0.58 and the “phospho-S6 immunofluorescence (z-score)” value (co-treatment: vehicle) was 0.83.

With `CS(=O)(=O)c1cc(F)cc2c3c(n(Cc4ccc(Cl)cc4)c12)[C@@H](CC(=O)O)CC3` [Laropiprant] (compound 10 µM) the “phospho-S6 immunofluorescence (z-score)” value (co-treatment: GDC0941 450 nM) was 0.48, the “phospho-S6 immunofluorescence (z-score)” value (co-treatment: lapatinib 1 uM) was 0.81 and the “phospho-S6 immunofluorescence (z-score)” value (co-treatment: vehicle) was 0.75.

For `Cc1ccccc1N1CCN(CCc2nnc3n2CCCC3)CC1` [Dapiprazole (hydrochloride)] (compound 10 µM), the “phospho-S6 immunofluorescence (z-score)” value (co-treatment: GDC0941 450 nM) was 0.31, the “phospho-S6 immunofluorescence (z-score)” value (co-treatment: lapatinib 1 uM) was -0.49 and the “phospho-S6 immunofluorescence (z-score)” value (co-treatment: vehicle) was -0.32.

For `N=C(N)NCCC[C@H](NC(=O)[C@H](Cc1ccccc1)NC(=O)[C@@H]1CCCN1C(=O)[C@H](CO)NC(=O)[C@H](Cc1ccccc1)NC(=O)CNC(=O)[C@@H]1CCCN1C(=O)[C@@H]1CCCN1C(=O)[C@@H](N)CCCNC(=N)N)C(=O)O` [Bradykinin] (compound 10 µM), the “phospho-S6 immunofluorescence (z-score)” value (co-treatment: GDC0941 450 nM) was -0.14, the “phospho-S6 immunofluorescence (z-score)” value (co-treatment: lapatinib 1 uM) was 0.5 and the “phospho-S6 immunofluorescence (z-score)” value (co-treatment: vehicle) was -0.36.

`Cc1cc2c(cc1CC(=O)c1sccc1S(=O)(=O)Nc1onc(C)c1Cl)OCO2` [Sitaxsentan (sodium)] (compound 10 µM) was tested, and the “phospho-S6 immunofluorescence (z-score)” value (co-treatment: GDC0941 450 nM) was 0.35, the “phospho-S6 immunofluorescence (z-score)” value (co-treatment: lapatinib 1 uM) was 0.35 and the “phospho-S6 immunofluorescence (z-score)” value (co-treatment: vehicle) was 0.45.

With `CC(C)[C@H](N=C(NS(=O)(=O)c1ccc(Cl)cc1)N1C[C@H](c2ccccc2)C(c2ccc(Cl)cc2)=N1)C(N)=O` (compound 10 µM) the “phospho-S6 immunofluorescence (z-score)” value (co-treatment: GDC0941 450 nM) was -2.11, the “phospho-S6 immunofluorescence (z-score)” value (co-treatment: lapatinib 1 uM) was -0.39 and the “phospho-S6 immunofluorescence (z-score)” value (co-treatment: vehicle) was 0.1.
